Reference: PubChem BioAssay AID624267 (The Scripps Research Institute Molecular Screening Center, 2012)
About 1,400 (0.39%) of roughly 360,000 compounds were called active. Only a selection was taken, and actives are over-represented in it overall. A number with no mark means an inactive call. Cut-off read from the data, not from the text of the source: active = inhibition above about 21%; inactive = the rest.

Biological target: Receptor-interacting serine/threonine-protein kinase 2 (Homo sapiens) (UniProt O43353)
Test: inhibitors of RIPK2 association with NOD2 – fluorescence, CHO cells, BLA complementation, primary screen (AID 624267);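 note: 0% = vehicle only and 100% = reference blocker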
Settings: CHO BLA complementation NOD2-RIPK2, CCF4 ratio; at 4.98 µM; stronger effect = higher value

Sequence of Receptor-interacting serine/threonine-protein kinase 2 (Homo sapiens) (O43353 whole entry, looked up): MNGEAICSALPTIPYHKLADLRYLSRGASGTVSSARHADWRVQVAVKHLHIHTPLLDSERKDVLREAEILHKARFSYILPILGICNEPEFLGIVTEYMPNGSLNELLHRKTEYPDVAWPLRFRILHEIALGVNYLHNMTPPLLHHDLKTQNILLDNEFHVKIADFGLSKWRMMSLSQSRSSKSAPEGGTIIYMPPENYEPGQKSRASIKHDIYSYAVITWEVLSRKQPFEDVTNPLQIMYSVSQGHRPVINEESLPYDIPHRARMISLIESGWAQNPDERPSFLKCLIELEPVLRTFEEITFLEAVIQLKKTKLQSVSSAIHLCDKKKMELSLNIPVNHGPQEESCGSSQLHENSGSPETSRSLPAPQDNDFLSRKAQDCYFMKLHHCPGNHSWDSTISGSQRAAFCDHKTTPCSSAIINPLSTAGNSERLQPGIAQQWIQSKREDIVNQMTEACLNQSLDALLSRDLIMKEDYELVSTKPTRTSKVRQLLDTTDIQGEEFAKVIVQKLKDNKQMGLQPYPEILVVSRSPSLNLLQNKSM

Question: `CC[C@H]1CN2CCc3cc(OC)c(OC)cc3[C@@H]2C[C@@H]1C[C@H]1NCCc2cc(OC)c(OC)cc21` was tested. Which inhibition did it give?
Answer: The inhibition was 23.9% (active).

Question: How did the inhibition turn out when `CCCn1nc(Oc2nc(NC(C)C)nc(N(C)C)n2)ccc1=O` was run?
Answer: Its inhibition is -6.09%.

Question: With `O=C(OCc1nnc(-c2ccccc2)o1)c1ccc2c(c1)C(=O)N(CCc1ccccc1)C2=O` as the molecule, how does the inhibition read?
Answer: The inhibition was 9.8%.

Question: How did the inhibition turn out when `O=C(/C=C/Sc1ncn[nH]1)c1ccc(Cl)cc1` was run?
Answer: The inhibition was 21.3% (active).

Question: How did the inhibition turn out when `O=C1C(=O)N(CC2COc3ccccc3O2)c2ccccc21` (centres undefined) was run?
Answer: Its inhibition is 22.5% (active).

Question: `CN(CC(=O)Nc1ccc(F)cc1)CC(=O)N1CCCCC1` was tested. Which inhibition did it give?
Answer: Its inhibition is 3.04%.

Question: Which inhibition does the source give for `O=C(c1ccc(O)cc1)c1ccc(C(=O)O)c(C(=O)O)c1` here?
Answer: Its inhibition is 7.45%.

Question: `COCCNC(=O)C(c1ccc(C)o1)N(Cc1cccs1)C(=O)c1snc(C(N)=O)c1N` (centres undefined) was tested. Which inhibition did it give?
Answer: The inhibition was -22%.

Question: With `CCN(CC)S(=O)(=O)c1ccc2[nH]c(=O)cc(C(=O)N(C)C3CCS(=O)(=O)C3)c2c1` (centres undefined) as the molecule, how does the inhibition read?
Answer: Its inhibition is -6.75%.

Question: How did the inhibition turn out when `O=C(Nc1ccc(OCCO)cc1)c1csc([C@H]2C[C@H](O)[C@@H](CO)O2)n1` was run?
Answer: Its inhibition is -10.7%.

Question: `CCCc1c(C(=O)Nc2ccc(F)cc2)cnn1-c1ccccc1` was tested. Which inhibition did it give?
Answer: The inhibition was -3.44%.

Question: Which inhibition does the source give for `CCN(CCO)C(=S)Nc1cc(C(=O)OC)ccc1C(=O)OC` here?
Answer: The inhibition was -1.65%.

Question: With `Cc1nn(C)cc1N1C(=O)c2cccc3c(N)ccc(c23)C1=O` as the molecule, how does the inhibition read?
Answer: The inhibition was 24.3% (active).

Question: For `O=C(O)COc1ccc(/C=N/O)cc1Br`, which inhibition is on record?
Answer: The inhibition was 11.6%.

Question: `CCc1nnc(NC(=O)CSc2nc3c(c(=O)n2-c2ccccc2OC)SCC3)s1` was tested. Which inhibition did it give?
Answer: Its inhibition is -4.66%.

Question: With `COc1cccc(-c2cnc(C(O)c3ccccc3OC)[nH]2)c1` (centres undefined) as the molecule, how does the inhibition read?
Answer: The inhibition was -4.35%.

Question: With `Cc1ccccc1C(=O)NCC(c1ccco1)N1CCc2ccccc21` (centres undefined) as the molecule, how does the inhibition read?
Answer: Its inhibition is 7.15%.

Question: `c1csc(-c2nnc(COc3ncnc4sccc34)o2)c1` was tested. Which inhibition did it give?
Answer: The inhibition was 2.97%.

Question: How did the inhibition turn out when `O=[N+]([O-])c1ccc(CN2CC(N3CC=CC3)CS2(=O)=O)cc1` (centres undefined) was run?
Answer: Its inhibition is -11%.

Question: How did the inhibition turn out when `O[C@@H]1C[C@H](c2ccccc2)N(Cc2cccs2)C[C@H]1n1cc(C2CC2)nn1` was run?
Answer: Its inhibition is -9.47%.

Question: For `Cc1ccc(S(=O)(=O)n2cnc3ccccc32)c(C)c1`, which inhibition is on record?
Answer: Its inhibition is 3.17%.

Question: With `CC1CCN(C(=O)c2ccccc2NC(=O)Cc2ccccc2)CC1` as the molecule, how does the inhibition read?
Answer: Its inhibition is -1.45%.

Question: `Cc1cccc2sc(N(CCCN(C)C)C(=O)CCS(=O)(=O)c3ccccc3)nc12` was tested. Which inhibition did it give?
Answer: The inhibition was 24.6% (active).

Question: Which inhibition does the source give for `Cc1cccc(N2Cc3ccccc3C2=NC(=O)c2ccc(Cl)nc2)c1` here?
Answer: Its inhibition is 1.35%.
